Screening results from PubChem BioAssay.
A selection: hits, their analogues and other compounds. The true share with any hit is near 7.9%.
HCMV antiviral – blocks human cytomegalovirus replication; HFF cells, HCMV-luciferase reporter, 72 h; hits give low values; activity change, negative = inhibition, % at 57.5 µM; 4.5% of 410,000 active; in the data active = activity change below about -60%; inconclusive = no clear call, values can overlap the other calls; inactive = above about -39%
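Steps: HFFs plated, 16 h 37C; compounds added; HCMV-luciferase added to MOI 1 PFU/cell; 72 h 37C; OneGlo reagent, 5 min room temperature; luminescence read, normalized to controls.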
MARV entry inh – Marburg virus entry inhibition | Marburg virus pseudotyped entry inhibition, cell reporter | Potency, µM (series often up to 37.8 µM), inactives show at the highest dose activity change, negative = inhibition, actives largely listed as inhibitors | 1.8% of 300,000 active | AID 540276; calls by dose curve; tested in HEK293 cells; note: potency is the fitted concentration of half-maximal effect
LASV entry inh – Lassa virus entry inhibition. Lassa virus pseudotype entry inhibition, cell reporter. Potency, µM (titrated, usually from 37.9 µM), for the others: top-dose activity change, negative = inhibition, hits mostly inhibitors. AID 540256. 1.2% of 300,000 active; calls by dose curve; tested in HEK293 cells; note: potency is the fitted concentration of half-maximal effect; nearly all actives have a fitted effect of over 50% in size
HCV inhibitor – blocks hepatitis C virus; Huh7.5.1 HCVcc-Cre infection, luciferase reporter, 44 h; Potency, µM (top dose mostly 41.8 µM), without a hit: top-dose activity change, negative = inhibition, usual class: inhibitors; 3.4% of 340,000 active; active = well fitted inhibition curve with a large enough effect; inconclusive = small, poorly fitted or top-dose-only effect, or another doubt; inactive = no such curve, though single readings can be large or run the other way; note: potency is the fitted concentration of half-maximal effect
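Cells (1,000/well) were plated 4 h before compound, then infected with HCVcc-Cre virus (~0.5 moi). After 44 h further culture, infection was read as luciferase luminescence following a 15 min substrate incubation at room temperature.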
FMDV inh – foot and mouth disease virus antiviral activity; FMDV antiviral cell-based qHTS; 1.2% of 410,000 active; Potency, µM (series often up to 57.9 µM), for inactives: at the top dose activity change, negative = inhibition, usual class: inhibitors; calls by dose curve; tested in HEK293T cells; note: read-out not given here; potency is the fitted concentration of half-maximal effect; nearly all actives have a fitted effect of over 45% in size
An asterisk follows results filed as active; ! = not active in a repeat; [ ] = remark or other dose. % is set by controls: 0 for no effect and ±100 for the full control effect.

How did NC(=O)c1ccccc1NC(=O)c1ccccc1Cl do in these assays?
HCMV antiviral: -33.8; HCV inhibitor: 14.8%; FMDV inh: 10.4%

Results for CC1CCCCC1S(=O)C1=C(C(=O)O)CCCC1 (stereo not given) ?
MARV entry inh: 6.8%[46.1 µM]

How did COC(=O)[C@@H]1CCCN1C(=O)c1cc(NC(=O)c2ccccc2)cc2ncn(C3CCCC3)c12 do in these assays?
FMDV inh: -4.2%

Results for COC(=O)c1ccccc1C(=O)N1CCOc2ccc(CN3CCN(c4ccccn4)CC3)cc2C1 ?
FMDV inh: -14.7%

How did O=S(=O)(NC1CC1)c1ccc(S(=O)(=O)N2CCCC(c3nc(-c4cccnc4)no3)C2)cc1 (stereo not given) do in these assays?
HCMV antiviral: -66.3*; MARV entry inh: inconclusive; LASV entry inh: -9.2%; HCV inhibitor: 15.2%; FMDV inh: inconclusive

How did Cc1ccc(-n2ncc(C(=O)NCCN3CCN(C)CC3)c2C2CCN(C(=O)OC(C)(C)C)CC2)cc1 do in these assays?
HCMV antiviral: inconclusive; LASV entry inh: -26.5%[46.1 µM]; FMDV inh: -5.5%

What do the screens show for `COc1ccc2c(c1)C(C)=CC(C)(C)N2S(=O)(=O)c1ccc(Br)cc1`?
HCMV antiviral: -79.8*; MARV entry inh: inconclusive; LASV entry inh: inconclusive; HCV inhibitor: inconclusive; FMDV inh: -17.1%

What do the screens show for `CCCc1nc2c(nnn2Cc2ccccc2Cl)c(=O)[nH]1`?
HCMV antiviral: -32.8; MARV entry inh: -7.4%[46.1 µM]; LASV entry inh: -12.7%; HCV inhibitor: 1.3%; FMDV inh: -0.5%

How did Cc1ccc2nc(-c3ccccc3)nn2c1 do in these assays?
HCMV antiviral: 14.4; MARV entry inh: 8.91µM*; LASV entry inh: 1.12µM*; HCV inhibitor: -10.2%; FMDV inh: 11.2µM*

How did CC(C)(C)OC(=O)NCCCC[C@@H](C(=O)NCCCCCCCCCCC(=O)N1CCN(C(=O)OC(C)(C)C)CC1)n1cc(CCO)nn1 do in these assays?
HCMV antiviral: -21.2; HCV inhibitor: inconclusive; FMDV inh: 14.1µM*

How did O=C(O)c1cccc(Nc2ccc3nonc3c2[N+](=O)[O-])c1 do in these assays?
HCMV antiviral: -2.9; HCV inhibitor: 13.1%; FMDV inh: -10.9%

Results for CCNC(=S)NC1CC2CCC(C1)N2Cc1ccccc1 (stereo not given) ?
HCMV antiviral: -16.8; MARV entry inh: 0.92µM*; LASV entry inh: -0.3%; HCV inhibitor: 5.2%

Results for COc1ccc(-c2onc(C)c2C)cc1S(=O)(=O)NCc1ccc(C)o1 ?
HCMV antiviral: -71.2*; LASV entry inh: inconclusive; FMDV inh: 38.9%

How did COc1ccc(-c2nc3cc(C)ccn3c2NC(=O)c2cccc(F)c2)cc1 do in these assays?
HCMV antiviral: 17.7; MARV entry inh: inconclusive; LASV entry inh: inconclusive; FMDV inh: -7.9%

How did CC(CCO)Nc1nc2c(c(=O)n(C)c(=O)n2C)n1Cc1ccc(Br)cc1 (stereo not given) do in these assays?
HCMV antiviral: 15.7; MARV entry inh: -2.0%[46.1 µM]; LASV entry inh: -27.6%[46.1 µM]; FMDV inh: 0.5%

What do the screens show for `COCc1c(C(=O)N2CCN(C3CCCC3)CC2)cnn1-c1nccc(-c2cc(C)sc2C)n1`?
FMDV inh: -1.5%

What do the screens show for `O=C(CCc1nc(-c2ccc(F)cc2)no1)Nc1cccc(C(=O)NC2CC2)c1`?
HCMV antiviral: 34.1; HCV inhibitor: 14.1µM*; FMDV inh: 39.8µM*

How did COc1ccc(CCn2c(C)cc3c(c2=O)[C@H](c2ccc4c(c2)OCO4)C(C#N)=C(N)O3)cc1OC do in these assays?
MARV entry inh: -28.1%

How did CCOc1ccc(NC(=O)CNc2cccc(S(=O)(=O)N3CCCCCC3)c2)cc1OCC do in these assays?
HCMV antiviral: 0.0; HCV inhibitor: 11.2µM*; FMDV inh: inconclusive

How did CCOC(=O)c1ccccc1NC(=O)N1CCC(CN2CCCCC2)CC1 do in these assays?
HCMV antiviral: 4.7; LASV entry inh: -0.9%[46.1 µM]; FMDV inh: -15.8%

What do the screens show for `CC1CN(CCCCSc2ccccc2)CC(C)O1` (stereo not given)?
HCMV antiviral: 8.8; HCV inhibitor: 9.1%; FMDV inh: 2.0%

Results for Cc1ccc(Cn2c(SCc3ccc(C(=O)N4CCCCCC4)cc3)nc3ccncc32)cc1 ?
HCMV antiviral: -23.8; MARV entry inh: inconclusive; LASV entry inh: -27.2%[46.1 µM]; FMDV inh: -37.1%

What do the screens show for `Cc1c(Cl)c(=O)n2c(=O)c(Cl)c(C)n12`?
HCMV antiviral: -24.7; MARV entry inh: 7.9%[46.1 µM]; LASV entry inh: 19.2%[46.1 µM]; HCV inhibitor: 4.2%; FMDV inh: -11.1%

Results for CCOC(=O)C1(Cc2ccccc2Cl)CCN(C(=O)CCn2ccnc2C)CC1 ?
HCMV antiviral: -24.9; HCV inhibitor: 7.3%; FMDV inh: 34.2%

Results for Cc1ccc(CC(=O)NC2CCN(Cc3ccccc3)CC2)cc1 ?
HCMV antiviral: -4.4; MARV entry inh: 3.4%; LASV entry inh: -29.7%; HCV inhibitor: -1.3%; FMDV inh: -15.3%

How did CCCCOc1ccc(C(=O)Nc2ccncc2)cc1 do in these assays?
HCMV antiviral: -76.0*; MARV entry inh: inconclusive; LASV entry inh: inconclusive; HCV inhibitor: 8.91µM*; FMDV inh: inconclusive

How did CC(C)(C)c1ccc(O)c(N=Cc2c(O)ccc3ccccc23)c1 do in these assays?
HCMV antiviral: -92.3*; MARV entry inh: inconclusive; LASV entry inh: inconclusive; HCV inhibitor: inconclusive; FMDV inh: -23.5%

Results for CCCCNC(=O)c1ccc(CNc2c(N3CCC(C(=O)OCC)CC3)c(=O)c2=O)cc1 ?
HCMV antiviral: -61.2*!; MARV entry inh: inconclusive; LASV entry inh: -3.1%; HCV inhibitor: inconclusive; FMDV inh: -4.0%

Results for COc1ccc(-n2c(CCNC(=O)c3ccc(-c4cccc(F)c4)cc3)nnc2SC)cc1 ?
FMDV inh: -4.8%

Results for Cc1ccc(N2CC(NC(=O)c3ccc(S(=O)(=O)N4CCCC4)cc3)CC2=O)cc1C (stereo not given) ?
HCMV antiviral: -29.2; LASV entry inh: 6.7%[46.1 µM]; FMDV inh: -18.9%

How did CCCCn1c(N)c(S(=O)(=O)c2ccc(C)cc2)c2nc3ccccc3nc21 do in these assays?
MARV entry inh: 10µM*; LASV entry inh: inconclusive; HCV inhibitor: inconclusive; FMDV inh: 20.9%

How did CCN1CCN(CCCNC(=O)c2ccc3c(=O)n(CCc4ccccc4)c(=O)[nH]c3c2)CC1 do in these assays?
HCMV antiviral: 33.4; MARV entry inh: inconclusive; HCV inhibitor: 10µM*; FMDV inh: -6.3%
